Data: the supplement of paper PMC3545927
The other results are listed elsewhere or left out. The true hit rate is not given.

Molecular target: furin, P09958
Assay: furin cleavage Z-score vs untreated control; higher = more cleavage, active = 3.5 or more, inactive = 1 or less, 8 variable residues between constant flanks
Method in brief: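 To give the cleavage Z-score, log read counts were set against furin-free reactions, lowess-adjusted and scaled by median absolute deviation. These counts came from PCR adapter-tagged, sequenced DNA released when purified furin cut 8-mer peptides fused to a cDNA oligonucleotide and held on magnetic beads by their N-terminus. Digests were 0.01 ml, 1:10 enzyme:substrate, in 50 mM HEPES pH 7.5 with CaCl2 and NaCl, for 7.5, 15 or 30 min.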

furin, P09958, sequence (P09958 whole entry): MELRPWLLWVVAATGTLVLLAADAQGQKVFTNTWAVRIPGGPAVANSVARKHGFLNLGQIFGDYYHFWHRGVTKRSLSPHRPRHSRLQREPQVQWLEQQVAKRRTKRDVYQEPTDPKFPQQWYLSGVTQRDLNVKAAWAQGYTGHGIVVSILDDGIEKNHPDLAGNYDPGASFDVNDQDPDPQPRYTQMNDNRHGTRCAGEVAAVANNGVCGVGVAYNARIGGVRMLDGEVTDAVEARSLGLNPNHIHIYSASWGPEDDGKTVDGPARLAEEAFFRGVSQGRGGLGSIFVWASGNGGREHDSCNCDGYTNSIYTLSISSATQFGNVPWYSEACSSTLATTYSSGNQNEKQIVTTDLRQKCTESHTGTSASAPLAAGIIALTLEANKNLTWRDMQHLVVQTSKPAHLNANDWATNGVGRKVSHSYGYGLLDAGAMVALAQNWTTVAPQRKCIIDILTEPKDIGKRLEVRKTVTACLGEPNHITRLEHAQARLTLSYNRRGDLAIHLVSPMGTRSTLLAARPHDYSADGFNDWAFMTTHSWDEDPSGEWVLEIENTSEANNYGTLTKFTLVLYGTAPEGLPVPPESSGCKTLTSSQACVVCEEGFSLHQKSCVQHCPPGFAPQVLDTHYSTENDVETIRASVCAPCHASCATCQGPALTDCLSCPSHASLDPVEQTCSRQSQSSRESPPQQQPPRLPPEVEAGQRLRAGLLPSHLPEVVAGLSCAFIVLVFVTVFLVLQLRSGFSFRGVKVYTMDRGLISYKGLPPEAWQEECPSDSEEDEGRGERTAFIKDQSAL

Sequence	furin cleavage Z-score (7.5 min)	furin cleavage Z-score (15 min)	furin cleavage Z-score (30 min)
CAPGAATAFVAGNASASA [HC1072]	0.989 (inactive)	1.72	0.199 (inactive)
CASVAATLGFAGNASASA [HC789]	1.93	0.468 (inactive)	0.352 (inactive)
CAKDYRRIRFAGNASASA [FS-173]	0.143 (inactive)	-0.374 (inactive)	0.736 (inactive)
CAILTRRRRFAGNASASA [FS-1347]	8.01 (active)	8.67 (active)	7.5 (active)
CATQVRRRRFAGNASASA [FS-1497]	6.78 (active)	10.5 (active)	7.46 (active)
CARSADGRRFAGNASASA [FS-1654]	-0.463 (inactive)	-0.885 (inactive)	-0.419 (inactive)
CAGLRRRRRFAGNASASA [FS-531]	7.13 (active)	8.7 (active)	7.24 (active)
CARVARRRRFAGNASASA [FS-1164]	8.04 (active)	10 (active)	7.4 (active)
CAGVLAALAAAGNASASA [HC993]	1.76	0.568 (inactive)	-0.149 (inactive)
CASTPCSAYLAGNASASA [HC2549]	0.127 (inactive)	-0.0969 (inactive)	0.416 (inactive)
CAEVVTRTWVAGNASASA [HC150]	-0.769 (inactive)	-0.617 (inactive)	1.23
CAMEMCSQHLAGNASASA [HC1706]	1.54	2.05	0.326 (inactive)
CALPDRRRRFAGNASASA [FS-1027]	6.3 (active)	8.87 (active)	8.99 (active)
CASDFKTWLKAGNASASA [HC1155]	-1.27 (inactive)	-1.41 (inactive)	-0.384 (inactive)
CARRRRSLPRAGNASASA [FS-2797]	4.48 (active)	5.79 (active)	7.11 (active)
CARRRSRNLGAGNASASA [HC217]	4.75 (active)	6.64 (active)	6.07 (active)
CARRRRSLRRAGNASASA [FS-2454]	3.55 (active)	3.5 (active)	6.12 (active)
CARRRRSLPGAGNASASA [FS-1788]	6.91 (active)	8.64 (active)	6.57 (active)
CAIGGHYVQMAGNASASA [HC625]	1.06	1.02	-0.429 (inactive)
CAVILDSFDPAGNASASA [HC1286]	-0.325 (inactive)	-0.389 (inactive)	1.13
CAVVICSMSYAGNASASA [HC2024]	-0.215 (inactive)	-0.424 (inactive)	-0.762 (inactive)
CAEVPCHRWSAGNASASA [HC2388]	0.964 (inactive)	1.69	1.98
